aSyn UTR act – Activators via SNCA 5'UTR binding, MLPCN | activity score, % (tested at 7.5 µM), hits read low | alpha-synuclein 5'UTR reporter, activators screen | hit rate 7.1% among 300,000; in the data active = activity score below about -60%
Hits are given with their value; n = inactive. These entries were drawn from the full list.

SMILES	aSyn UTR act
O=C(OCCN1CCOCC1)c1ccc2c(c1)OCCO2	-94
O=C(Nc1ccnc(=O)[nH]1)c1sc2ccccc2c1Cl	-111
O=C(/C=C\c1ccccc1)Nc1ccc(NC(=O)c2ccco2)cc1	-67
COc1ccc(/C=N/c2c(-c3ccco3)nc3ccccn23)cc1OC	-64
COc1cc(C=O)ccc1OCc1ccccc1Br	-202
CC1CCN(c2ccc(NC(=O)c3ccccc3[N+](=O)[O-])cc2)CC1	-70
Cc1cc(C(=O)N/N=C/c2ccccc2)c(C)o1	-70
CC(=O)Nc1nonc1NC(=O)c1ccc(C(C)(C)C)cc1	-153
Cc1cc(C(=O)CSc2nnc(-c3cccnc3)n2-c2ccccc2)c(C)n1CC1CCCO1 (stereo not drawn)	-78
O=C(N/N=C/c1cc([N+](=O)[O-])ccc1O)c1cccc2cc[nH]c12	n
CCCCn1nnc(NC(=O)c2ccc(-c3ccccc3)cc2)n1	-128.8
O=C(COc1ccc(Br)cc1Br)NC1CCCC1	-112.8
CC(=O)Oc1ccc(Oc2ccc(-c3noc(C)n3)cc2)cc1	-77
COc1ccc(-n2nc3ccccc3n2)cc1	-93
Cc1ccc(C(=O)OCC(=O)c2ccccc2)cc1	-85
O=C(Nc1cc(Br)ccc1O)c1cc(-c2ccco2)on1	-134
CC(C)=CCC/C(C)=C/CC(C)(C)CNCCN1CCNCC1	-64.2
Cc1cc(/C=N/Nc2nc(N)ncc2[N+](=O)[O-])c(C)n1-c1ccccc1F	n
Cn1cc(/C=C(\NC(=O)c2ccccc2Cl)C(=O)NCCN2CCOCC2)c2ccccc21	-72
COc1cccc(NC(=O)Nc2ccc3c(c2)CCC3)c1	-130
Fc1ccc(F)c(C2=NNC(=NCC3CCCO3)SC2)c1 (stereo not drawn)	-118
CC(=O)Oc1ccccc1/C=C/c1nc2ccccc2c(=O)o1	n
Cc1ccc(C2=NN(S(C)(=O)=O)C(c3ccc4nccnc4c3)C2)cc1 (stereo not drawn)	-127
C#CCN1C(=O)S/C(=C/c2cc(C)n(CC)c2C)C1=O	-193
Clc1ccc(N/N=C/c2ccncc2)cc1Cl	-221
SMILES	aSyn UTR act
Cc1ccc(C(=O)/C=C/c2c[nH]c3ccccc23)cc1	-237
O=C(Nc1ccc(S(=O)(=O)NCc2ccco2)cc1)c1ccc2ccccc2n1	-66
O=C(Nc1cccc(NC(=O)c2ccc(-c3ccc(Br)cc3)o2)c1)c1ccco1	-95
COc1cc(OC)cc(C(=O)Oc2ccc(/C=N/Nc3nc4ccccc4s3)cc2OC)c1	-513
COc1ccc(NC(=O)c2cc3ccccc3o2)cc1	-152.1
Cc1nc(-c2ccc(NC(=O)c3ccc(Br)o3)cc2)cs1	-174.9
CCOC(=O)N1CCC(Nc2ncnc3c2cnn3-c2ccc(Cl)cc2)CC1	-133
CC1CCC/C(=C\Nc2ccc3c(c2)OCO3)C1=O (stereo not drawn)	-119
O=C(Nc1nccs1)c1ccc(N2CCOCC2)c([N+](=O)[O-])c1	-80.2
O=C(Nc1cccc(Cl)c1)c1csc(-c2ccccc2)n1	-121
CCN(Cc1ccccc1)c1ccc(/C=N/N=C(N)N)cc1	n
CCn1c2ccccc2c2cc(NC(=O)c3cccc(OC)c3)ccc21	-179.7
CN(C)S(=O)(=O)c1cccc(C(=O)Nc2ccc3c(c2)CCC3)c1	-114.5
Cc1ccc(S(=O)(=O)N(C(=O)c2ccncc2)c2ccc(OC(=O)c3ccncc3)c3ccccc23)cc1	-65
O=C(CCc1nnc(-c2ccccc2)o1)NC1CCCCC1	-66
Cc1ccc(C)c(Nc2nc(N)c3ccccc3n2)c1	-157.4
CCOc1cc(/C=C2\CN(C)C/C(=C\c3ccc(O)c(OCC)c3)C2=O)ccc1O	n
O=C(/C=C/c1ccccc1)Nc1cccc(C(=O)O)c1	n
CCOc1cccc(OCCn2cnc3ccccc3c2=O)c1	-79
c1ccc(CSc2nccc(-c3ccco3)n2)cc1	-81.5
NC(=O)c1c(NC(=O)c2ccccc2F)sc2c1CCCC2	-170
Cc1ccc(-c2nn(-c3ccccc3)cc2/C=N/NS(=O)(=O)c2ccccc2)cc1	-76
N/C(=N\OC(=O)COc1ccccc1Cl)c1ccc(Cl)cc1	-89.6
O=C(NC1CC1)C1CCN(c2nc3ccccc3s2)CC1	-86
COc1ccc(C(=S)N2CCOCC2)cc1OS(=O)(=O)c1ccccc1[N+](=O)[O-]	-70
SMILES	aSyn UTR act
O=C(Nc1ccccc1)O[C@@H]1C[C@H]2CCC(=O)N3CC[C@@H](C1)[C@@H]23	-136
Cn1c(=O)[nH]c(=O)c2c1nc(Br)n2Cc1cccc(Br)c1	-70.1
c1ccc(N2CCN(c3nc4ccccc4[nH]3)CC2)nc1	-136
Cc1cc(NC(=O)COc2cccc3cccnc23)no1	-95.6
N#Cc1ccccc1OCC(=O)NC(=O)NCc1ccco1	-83
Nc1c(Cl)cc(C2=NCCn3c2c2ccc([N+](=O)[O-])cc2[n+]3[O-])cc1Cl	n
S=C(N/N=C/c1ccc2ncccc2c1)Nc1cccnc1	n
CCOC(=O)c1sc(NC(=O)CNCc2ccccn2)c(C(=O)OCC)c1C	n
CC(C)(C)c1ccc(OCc2ccc(C(=O)NN)o2)cc1	-107
c1ccc(-c2ccc3c(n2)CCCO3)cc1	-113
COc1ccc(NC(=O)c2cccs2)c([N+](=O)[O-])c1	-160.6
CN1CCN(/N=C/c2ccc(-c3ccccc3)cc2)CC1	-133
COc1cc2[nH]c(C(=O)Nc3ccc(F)cc3)cc2c(OC)c1OC	-229
CN(C)/C=C1/C(=O)N(c2ccc([N+](=O)[O-])cc2)N=C1c1ccccc1	-115
Cc1cc(C)c2nc(NC(=O)c3ccc([N+](=O)[O-])o3)sc2c1	-144.1
Nc1ccccc1C(=O)NNC1=C(C(=O)C(F)(F)F)CCC1	-277.8
Cc1ccc(COc2ccccc2-c2cc(C(=O)N/N=C/c3cccnc3)[nH]n2)cc1	-77
NC(=O)c1ccsc1NC(=O)c1coc2ccccc2c1=O	-156.2
O=C(Nc1nc2c(F)cc(F)cc2s1)c1ccc([N+](=O)[O-])o1	-69.3
Cc1cnc(C(=O)Nc2ccc(N3CCOCC3)cc2)cn1	-73
Cc1ccn2cc(-c3cnoc3C)nc2c1	-96.6
CCc1ccc(Oc2cc(C)nc(N)n2)cc1	-92
O=C(Nc1ccc(CN2CCOCC2)cc1)c1ccc2ccccc2c1	-182
Cc1ccnc(SCC(=O)N2CCc3ccccc32)n1	-87.3
COc1ccc(-c2cc(C(=O)OCC(=O)NC(C)C)c3ccccc3n2)cc1	-65
SMILES	aSyn UTR act
COC(CN(C(=O)CCl)C(C(=O)NC1CCCCC1)c1ccccc1C)OC (stereo not drawn)	-71
COC(=O)c1ccc(C)c(NC(=O)CN(c2cc(OC)ccc2OC)S(C)(=O)=O)c1	-88
COc1ccccc1N1CCN(/N=C/c2cccc(OC)c2O)CC1	-67
CSc1ccccc1NC(=O)CSCc1ccc(C)cc1	-112.8
CCC(=O)N1CCN(c2nc3ccc(Br)cc3s2)CC1	-117
CCCCNc1ncnc2c1cnn2-c1ccc(Cl)cc1	-137
CCCCOC(=O)c1ccc(Nc2ncnc3nc[nH]c23)cc1	-118.2
COc1ccc(-n2nc3cc(N)c(Br)cc3n2)cc1	-164
COc1ccc(-c2nc(-c3cccs3)no2)cc1	n
O=C(Nc1ccccc1)c1cnc2ccccc2n1	-116
CC(C)(C)C(=O)Nc1nc(-c2ccc3c(c2)OCO3)cs1	-146.9
COc1ccc(NC(=O)c2cc3ccccc3o/c2=N\NS(=O)(=O)c2ccc(C)cc2)cc1	-133.0
CN(C)S(=O)(=O)c1cccc(C(=O)N=C2N=C3C=CC(Cl)=CN3Cc3ccccc32)c1	-105
NC(=O)c1ccsc1NC(=O)COc1ccccc1	-136.5
Cc1ccc(NC(=O)N/C=C/c2ccc(Cl)cc2)cc1	-94
Cc1ccc2nc(N(CCN(C)C)C(=O)c3ccc4c(c3)OCCO4)sc2c1	-110
O=c1cc(/C=C/c2ccccc2)oc2ccccc12	-205
Cc1ccc2[nH]c(-c3cccc(F)c3)cc(=O)c2c1	n
O=C(Nc1ccc(-n2cc(Br)cn2)cc1)c1ccncc1	-68
